Experimental findings from PubChem BioAssay AID687016 (The Scripps Research Institute Molecular Screening Center, 2013) are described below.

Several values for one entry are separate records, joined by “and”; a condition that tells them apart may be missing. Equal entries are not always repeated. The whole screen tested about 370,000 compounds, of which about 2,800 (0.76%) were called active. No stated cut-off is given here; in the data, active means inhibition above about 21%; inactive means the rest. For the sample, actives were picked, then their nearest neighbours and some compounds at random.

E3 ubiquitin-protein ligase UHRF1 (Homo sapiens), sequence (Q96T88 whole entry, looked up, the tested form may be a part): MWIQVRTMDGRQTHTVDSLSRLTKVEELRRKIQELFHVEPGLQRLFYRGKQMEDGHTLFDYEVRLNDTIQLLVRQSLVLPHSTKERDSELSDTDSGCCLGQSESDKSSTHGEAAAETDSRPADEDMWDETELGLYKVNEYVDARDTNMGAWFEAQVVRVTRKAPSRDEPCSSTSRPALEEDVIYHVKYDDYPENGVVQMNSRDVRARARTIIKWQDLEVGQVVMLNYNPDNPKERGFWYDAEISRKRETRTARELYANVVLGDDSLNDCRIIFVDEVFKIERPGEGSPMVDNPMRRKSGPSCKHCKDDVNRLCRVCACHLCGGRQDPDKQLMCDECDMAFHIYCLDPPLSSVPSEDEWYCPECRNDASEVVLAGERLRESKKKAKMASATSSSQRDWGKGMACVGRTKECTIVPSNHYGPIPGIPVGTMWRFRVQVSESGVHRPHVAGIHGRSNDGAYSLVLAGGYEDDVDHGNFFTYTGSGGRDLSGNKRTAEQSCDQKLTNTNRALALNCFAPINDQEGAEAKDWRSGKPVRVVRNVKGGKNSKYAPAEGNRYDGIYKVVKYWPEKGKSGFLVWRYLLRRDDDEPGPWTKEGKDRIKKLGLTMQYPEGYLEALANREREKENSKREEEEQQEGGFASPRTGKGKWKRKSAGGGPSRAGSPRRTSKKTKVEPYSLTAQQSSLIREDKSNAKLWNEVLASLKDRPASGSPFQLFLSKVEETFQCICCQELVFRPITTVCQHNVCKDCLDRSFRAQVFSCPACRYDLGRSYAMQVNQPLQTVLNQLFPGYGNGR

The assay addresses E3 ubiquitin-protein ligase UHRF1 (Homo sapiens) (UniProt Q96T88). Briefly: UHRF1 methylated DNA binding inhibitors, primary screen, counter-screen for MBD2 inhibitor project, biochemical, TR-FRET, human UHRF1, single concentration (AID 687016).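 Further: UHRF1 SRA domain binding a hemimethylated CpG hairpin DNA probe; 0% = median of test compound wells and 100% = reference inhibitor.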 As to conditions: UHRF1 binding to methylated oligo, at 4.4 µM, stronger effect = higher value.
As to `COc1ccc(C(=O)CSc2nnc(-c3cnccn3)n2-c2ccc(C)cc2)cc1`, the inhibition was 0.05% (inactive).
To `C[C@@H]1CN([C@@H](C)CO)S(=O)(=O)c2ccc(C#Cc3cccc(F)c3)cc2O[C@H]1CN(C)S(=O)(=O)c1cn(C)cn1` belongs 21.5% (active).
To `COC(=O)c1ccc(CNC(=O)C2CCC(=O)N(Cc3cccc(F)c3)C2)cc1` (stereo not drawn) belongs 0.28% (inactive); to `CCOc1ccc(Oc2c(Cl)cnn(-c3ccc(C)cc3)c2=O)cc1`, 0.41% (inactive); to `COC(=O)[C@H](C(C)C)N(CCc1cn(Cc2ccccc2)nn1)S(=O)(=O)c1ccc(F)cc1Br`, -0.16% (inactive).
Take `CCOc1ccc(NC(=O)c2ccc(NC(=O)CN3C(=O)C(=O)N(CC(C)C)C3=O)cc2)cc1`: the inhibition is 3.55% (inactive).
To `Cc1noc(C)c1NC(=O)Nc1ccc2c(c1)C(=O)N([C@H](C)CO)C[C@H](C)[C@@H](CN(C)C(=O)Nc1ccccc1)O2` belongs 22.9% (active).
To `CC(Cc1cccs1)NC(=O)c1cccc(Cl)c1` (stereo not drawn) belongs -1.41% (inactive); to `O=C(Cn1ncc2c3ccccc3n(Cc3ccccc3)c2c1=O)NCCCN1CCOCC1`, 0.46% (inactive).
With `CC(C)(C)OC(=O)NCc1cc(F)ccc1/C=C/S(=O)(=O)NCCc1ccccc1`, the inhibition is 0.11% (inactive).
To `O=C(/C=C/[C@H]1O[C@@H](n2cnc3c(NC(=O)c4ccccc4)ncnc32)[C@H](O)[C@@H]1O)NCc1ccccc1` belongs 23% (active); to `COc1ccccc1NC(=O)C1CCCN1S(=O)(=O)c1ccc(Cl)cc1` (stereo not drawn), -0.35% (inactive).
To `C[C@H]1CCC/C=C/C(=O)c2c(O)cc(O)cc2CC(=O)O1` belongs 0.98% (inactive); to `O=[N+]([O-])c1ccc(COc2ccccc2CN2CCOCC2)cc1`, -1.96% (inactive).
To `C=C(C)C1CC23C(=O)C4(C(=O)c5ccccc5)C[C@@]5(C)CCC(CC2C1(C)C)(C4=O)C35OC` (stereo partly drawn) belongs 0.2% (inactive); to `O=C(NCc1cccs1)C1CCN(S(=O)(=O)c2ccccc2[N+](=O)[O-])CC1`, 4.97% (inactive); to `COc1ccc(NC(=O)CSc2nc3ccccc3c(=O)n2C)cc1`, 40.1% (active).
Take `Cc1c(NC(=O)c2cccnc2)c(=O)n(-c2ccccc2)n1C`: the inhibition is 23.3% (active).
To `COC(=O)c1cc(S(=O)(=O)N2CCN(C(=O)C3CCCO3)CC2)cn1C` (stereo not drawn) belongs -1.8% (inactive); to `CN(C(=O)COC(=O)c1cc(=O)[nH]c2ccccc12)C1CCCCC1`, -1.98% (inactive).
To `COc1cccc(N2CCN(CC(=O)N(C)Cc3ccc(F)cc3)CC2)c1` belongs -0.26% (inactive).
To `COc1ccc(C(=O)NNc2cc(C)nc(NNC(=O)c3ccc(OC)cc3)n2)cc1` belongs 20.7% (active).
For the compound `C#CCNC(=O)C[C@H]1C[C@@]2(C(=O)OC)C(=C[C@H](C(C)C)O[C@@H]2C2CC2)N(Cc2ccco2)C1=O`, the inhibition is 1.95% (inactive).
In the case of `COc1ccc(N2C(=O)C(CC(=O)Nc3ccc(F)cc3)N(CCc3cccs3)C2=O)cc1` (stereo not drawn), the inhibition was 1.34% (inactive).
In the case of `CC(=O)OCCN1CCCC12CCC(c1ccccc1)CC2` (stereo not drawn), the inhibition was 0.81% (inactive).
To `CC[C@@]1(C(=O)OC)N[C@H](CN(C)C(C)=O)[C@@H]2C(=O)N(C)C(=O)[C@@H]21` belongs 4.65% (inactive); to `COc1ccc(-n2c(SCC(=O)Nc3ccc4cn[nH]c4c3)nnc2-c2cccnc2)cc1`, 0.56% (inactive).
To `COC(CNC(=O)[C@H](Cc1ccccc1)NC1(C(=O)NC2CCCCC2)CCCCC1)OC` belongs -1.65% (inactive).
As to `CCOC(=O)C1(Cc2ccccc2)CCN(Cc2cn(C(C)=O)c3ccccc23)CC1`, the inhibition is -2.91% (inactive).
As to `CN(CCOc1ccc(CC2SC(=O)NC2=O)cc1)c1ccccn1` (stereo not drawn), the inhibition was 0.45% (inactive) and -0.75% (inactive).
To `CCOC(=O)[C@]12CCCC=C1N(Cc1ccc(OC)cc1)C(=O)[C@@H]2CC(=O)NCc1cccs1` belongs 0.05% (inactive).
Turning to `COC(=O)c1ccc2nc(-c3cccc(Br)c3)c(Cc3ccc(OC)cc3C)n2c1`, the inhibition was 21.5% (active).
Turning to `COC(=O)C1CN(CC(C)C)CCS(=O)(=O)N1Cc1ccc(F)cc1` (stereo not drawn), the inhibition was 0.32% (inactive).
To `CCCCn1c(N)c(N(CC(C)C)C(=O)c2cnc(C)cn2)c(=O)[nH]c1=O` belongs -0.01% (inactive); to `COc1ccc(-c2ccc(CN3C(CC(C)C)C(=O)N(Cc4cn(CC5CCCCC5)nn4)CCS3(=O)=O)cc2)cc1` (stereo not drawn), 1.54% (inactive).
To `CC(C)(C)NC(=O)C(c1cccnc1)N(C(=O)c1cnco1)c1ccc(C(C)(C)C)cc1` (stereo not drawn) belongs -2.85% (inactive); to `C=CCN1C(=O)[C@@H](CC(=O)NCC2CCCCC2)[C@]2(C(=O)OC)CCCCC=C12`, -2.02% (inactive); to `CCOc1ccc(NC(=O)c2ccc(NC(=O)COC(=O)c3ccc(NC(=O)CC#N)cc3)cc2)cc1`, 23.6% (active).
Turning to `CCCCN1C(=O)C(CC(=O)NCc2cccs2)CC(C(=O)N2CCCCCC2)=C1C` (stereo not drawn), the inhibition was -0.83% (inactive).
Turning to `CCCCCC(=O)Nc1ccc(-c2cn3cccnc3n2)cc1`, the inhibition is 23.5% (active).
In the case of `Cc1cccc(C(=O)N2CCCC(Nc3ccc(C(C)C)cc3)C2)n1` (stereo not drawn), the inhibition was 22.3% (active).
To `O=C(CCS(=O)(=O)c1ccccc1)Nc1ccc(Cl)c(Cl)c1` belongs 3.31% (inactive); to `COc1cc2[nH]c(=S)n(CCN3CCCCC3C)c(=O)c2cc1OC` (stereo not drawn), 8.11% (inactive); to `C#CCCN([C@H](C(=O)OC)C(C)C)S(=O)(=O)c1ccc(F)cc1Br`, -0.78% (inactive).
`Cc1c(CN2CCC(C)CC2)c(=O)n(-c2ccccc2)n1C`: the inhibition is 2.11% (inactive).
As to `Cc1cc(C)cc(NC(=O)Cn2cnc3c(nnn3Cc3ccc(F)cc3)c2=O)c1`, the inhibition is 0.23% (inactive).
To `c1coc(CCNc2ncnc3ccc(-c4ccc5c(c4)OCO5)cc23)c1` belongs -3.63% (inactive); to `Cc1nn(-c2ccccc2)c(Cl)c1/C=N/NC(=O)c1nn(C)cc1[N+](=O)[O-]`, 23.8% (active); to `C[C@H]1CN([C@@H](C)CO)S(=O)(=O)c2ccc(-c3cccc(F)c3)cc2O[C@@H]1CN(C)C`, 0.38% (inactive).
To `Cc1cc(C(=O)NNC(=O)c2cccc(S(=O)(=O)N3CCOCC3)c2)c2ccccc2n1` belongs -0.61% (inactive); to `CC(=O)c1cccc(-c2cnc3c(NC=O)cc(-c4ccc(N(C)C)cc4)cn23)c1`, 31.6% (active).
With `CCC(c1ccc(NC(=O)OC(C)(C)C)cc1)c1cc(OC)cc(OC)c1` (stereo not drawn), the inhibition was -0.84% (inactive).
With `O=C1C(=O)N(Cc2ccc(-c3ccsc3)cc2)c2ccc(OC(F)(F)F)cc21`, the inhibition was 1.64% (inactive).
To `Cc1ccc(C(=O)OCC(=O)NC2CCCCCCC2)cc1C` belongs 0.37% (inactive); to `COc1cccc(C2=CC(=O)C[C@H](c3ccc(F)cc3)C2)c1OC`, -0.67% (inactive).
To `CC(=O)Nc1nonc1-c1nc2ccccc2n1Cc1ccccn1` belongs 54.5% (active).
To `COc1ccc(N2CCN(C(=O)c3cccs3)CC2)cc1` belongs -7.02% (inactive); to `CCOC(=O)c1ccn(-c2nc(-c3ccco3)cc(C(F)(F)F)n2)n1`, 1.45% (inactive).
As to `CCN(CC)C(=O)C(=O)c1cn(CC(=O)NCc2ccc3c(c2)OCO3)c2ccccc12`, the inhibition is 1.9% (inactive).
To `CC(=O)C1(C(=O)Nc2nccs2)CC(c2ccccc2C(F)(F)F)=NO1` (stereo not drawn) belongs -0.55% (inactive); to `Cc1ccc(Cc2cnc(N)s2)o1`, 53.9% (active).
To `CC(=O)N1CCc2cc(S(=O)(=O)NCCC(=O)N3CCCC3)ccc21` belongs 2.88% (inactive); to `Cc1cc(=O)[nH]c(SCC(=O)Nc2ccc(Cl)cc2C)n1`, -2.56% (inactive); to `CCOc1ccc(N(CC(=O)Nc2c(C)n(C)n(-c3ccccc3)c2=O)S(=O)(=O)c2ccc(Cl)s2)cc1`, -0.95% (inactive).
Regarding `Cc1c[nH]c2cccc(-c3ccc(Cl)cc3)c12`, the inhibition was -1.82% (inactive).
For `Cc1nc(SCC(=O)NC2CCCCC2C)c(C#N)c(C)c1C` (stereo not drawn), the inhibition was 3.02% (inactive).
To `CCOc1cc2[nH]c(=S)n(CCN3CCCCC3C)c(=O)c2cc1OCC` (stereo not drawn) belongs 66% (active); to `COc1ccc(-n2c(SCC(=O)Nc3ccc4c(c3)OCCO4)nnc2-c2ccc(Cl)cc2)cc1`, 2.21% (inactive).
To `O=C1OC(NC(=O)c2ccccc2)C(N2CCOCC2)=C1Cl` (stereo not drawn) belongs 0.02% (inactive).
Consider `CCOC(=O)[C@]12CCCC3=C1N(CCC3)C(=O)[C@@H](CC(=O)NCC13CC4CC(CC(C4)C1)C3)C2`, for which the inhibition is -0.2% (inactive).
To `CC(C)CC(COCc1ccc(Cl)cc1)N1CCN(C(=O)c2ccc(C(F)(F)F)cc2)CCC1=O` (stereo not drawn) belongs 10.1% (inactive); to `COC(=O)c1ccc2nc(-c3ccccc3)c(Cc3ccc(OC)cc3C)n2c1`, 22.1% (active); to `O=C(Nc1nc2ccc(Cl)cc2s1)c1cc(-c2ccc(Cl)cc2)nc2ccccc12`, 1.94% (inactive).
To `COP(=O)(O)CNC(=O)OCc1ccccc1` belongs -1.09% (inactive).
Consider `C[C@@H]1CN([C@H](C)CO)S(=O)(=O)c2ccc(C#CC3CCCCC3)cc2O[C@H]1CN(C)C(=O)Cc1ccncc1`, for which the inhibition is 23.8% (active).
For the compound `CCCSc1ccc([C@H]2N[C@@](Cc3ccccc3)(C(=O)OC)[C@H]3C(=O)N(C)C(=O)[C@@H]23)cc1`, the inhibition was 2.8% (inactive).
Consider `O=C(CSc1nc2ccccc2s1)N=Nc1c(O)[nH]c2ccccc12`, for which the inhibition is -3.32% (inactive).
On to `CCN(CC)Cc1nc2sc(C)c(C)c2c(=O)[nH]1`, for which the inhibition is 2.13% (inactive).
To `CN(C)Cc1cn(-c2ccc(-c3noc4c3C(=O)N(CC(=O)N3CCOCC3)CC4)cc2)nn1` belongs 2.67% (inactive); to `Cc1ccc(-n2c(SCC(=O)Nc3ccc(S(=O)(=O)Nc4nccs4)cc3)nnc2-c2ccncc2)cc1`, -0.73% (inactive); to `COc1ccccc1N(CC(=O)N/N=C(\C)c1ccccc1O)S(=O)(=O)c1ccc(C)cc1`, -1.56% (inactive).
For `Cc1ccc(C(=O)COC(=O)CCCC(=O)NC2CCCCC2)cc1[N+](=O)[O-]`, the inhibition is 48.1% (active).
To `O=C(NCc1cccs1)C1CCCN(S(=O)(=O)c2ccc([N+](=O)[O-])cc2)C1` (stereo not drawn) belongs 1.19% (inactive).
To `C[C@@H]1ON(C)[C@H]2C[C@H]3c4[nH]c5cccc(-c6ccc7c(c6)OCO7)c5c4CCN3C[C@@H]12` belongs 4.06% (inactive); to `O=C(CNC(=O)c1ccccc1F)OCC(=O)c1c[nH]c2ccccc12`, -1.49% (inactive); to `COc1ccc(-n2cc(CNC3CCOCC3)c(-c3cccc(F)c3)n2)cc1`, 21.6% (active).
To `COC(=O)Cc1ccc(OCC(=O)NC2CCCC2)cc1` belongs 0.36% (inactive); to `COC(=O)CN1C(=O)N/C(=C/c2ccc(OC)c(C)c2OC)C1=O`, -4.91% (inactive); to `COC(=O)C(C)Oc1ccc2c(-c3cccc([N+](=O)[O-])c3)cc(=O)oc2c1` (stereo not drawn), -2.28% (inactive).
Consider `CC(C)(C)C(=O)CN1C2=NCCN2c2ccccc21`, for which the inhibition is 0.42% (inactive).
To `CCOC(=O)N1CCN(C(=O)C[C@H]2C[C@@]3(C(=O)OC)C(=C[C@H](C(C)(C)C)O[C@@H]3C)N(Cc3ccc(Cl)cc3Cl)C2=O)CC1` belongs 0.78% (inactive); to `C=CCN1C(=O)[C@@H](CC(=O)N2CCN(C(=O)OCC)CC2)[C@]2(C(=O)OCC)CCCCC/C=C/12`, 0.51% (inactive).
`COc1ccc(OC)c(S(=O)(=O)Nc2cccc(-c3ccc4nncn4n3)c2)c1`: the inhibition was -0.61% (inactive).
As to `O=C(NCCC1=CCCCC1)C1CCN(S(=O)(=O)c2ccc(Cl)s2)CC1`, the inhibition was -0.71% (inactive).
To `CC(CCN1CCC(C(O)(c2ccccc2)c2ccccc2)CC1)Oc1ccc(Cl)cc1` (stereo not drawn) belongs 1.4% (inactive); to `COc1ccc(C(=O)N2CCC(C(=O)Nc3cccc(C)c3)CC2)cc1OC`, -2.09% (inactive).
In the case of `COc1cc(NC(=O)C2CCCN(S(=O)(=O)c3ccc(C(C)(C)C)cc3)C2)cc(OC)c1` (stereo not drawn), the inhibition is 2.42% (inactive).
To `CC(C)(C)Cc1c(C2CCCCC2)nc2ccc(Br)cn12` belongs 0.2% (inactive); to `O=C1CC[C@@]23CCCN2C(=O)CCC[C@H]3[C@H]1Cc1ccccc1`, 0.21% (inactive).
Consider `Cc1cc(C(=O)OCC(=O)N2C(C)CCCC2C)c2ccccc2n1` (stereo not drawn), for which the inhibition is 1.46% (inactive).
To `COC(=O)C[C@@H]1CC[C@H]2[C@@H](COc3ccc(NS(=O)(=O)CC(F)(F)F)cc3C(=O)N2C)O1` belongs 1.54% (inactive); to `CCOc1ccc(N(CC(=O)NCCc2ccc(F)cc2)S(=O)(=O)c2ccccc2)cc1`, 16.8% (inactive).
On to `COc1ccc(CCNC(=O)CCn2c(=O)c3ccccc3n(CC(=O)NCC3CCCO3)c2=O)cc1OC` (stereo not drawn), for which the inhibition is 2.05% (inactive).
